Measured values as given in article PMC5540273 (PLoS ONE, 2017).

test system: T1, ARK5; details: concentration: 1 μM, replicates: in singlicate; n = 1
T1 construct: gene NUAK1
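Further: KINOMEscan kinase panel screen.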

Going from `Cl.c1ccc(-c2ccc3c(Nc4ccc5[nH]ccc5c4)ccnc3c2)nc1` [GW440138] to `CN(C)Cc1ccc(-c2ccc3c(Nc4ccc(Oc5ccccn5)cc4)ccnc3c2)o1` [GW567148], the “%Inh” value rises from 4% to 18%.

`Nc1n[nH]c2cnc(-c3ccccc3)cc12` [SB-642124] and `O=C(Nc1n[nH]c2cc(-c3ccoc3)ccc12)C1CC1` [SB-738481] are the same in “%Inh” value: 0% for the first, 0% for the second.

Compared with `CC(C)(C)c1ccc2nccc(Nc3cccc(O)c3)c2c1` [GW856795], `Oc1cc(Nc2ccnc3cc(I)ccc23)ccc1F` [GW552771] is higher in “%Inh” value: 0% for the first, 18% for the second.

Compared with `O=c1[nH]cc(-c2ccc(N3CCOCC3)cc2)c2sc(-c3cn[nH]c3)cc12` [GSK2276055], `CNC(=O)c1ccccc1Nc1nc(Nc2ccc(N3CCOCC3)cc2)ncc1Cl.Cl` [GSK1576028] is higher in “%Inh” value: 18% for the first, 99.8% for the second.

`CC(=O)N1CCN(c2ccc(Nc3nccc(-c4sc(C(C)C)nc4-c4cccc(NS(=O)(=O)c5cccc(Cl)c5)c4)n3)cn2)CC1` [GSK1660437] and `O=C(Nc1cccc(-c2nn3ccccc3c2-c2ccnc(Nc3cccc(F)c3)n2)c1)c1c(F)ccc(F)c1Cl` [GSK357952] are the same in “%Inh” value: 0% for the first, 0% for the second.

Compared with `COc1cc2c(cc1OCCN1CCNCC1)ncc1c3ccc(C#N)cc3[nH]c21`, `COc1cccc(C2=C(Nc3ccc(Cl)c(C(=O)O)c3)C(=O)NC2=O)c1` [SB-390769] is higher in “%Inh” value: 22% for the first, 24% for the second.

With `O=C(Nc1cccc(Oc2ccc3nc(NC(=O)C4CC4)cn3n2)c1)c1ccccc1C(F)(F)F` the “%Inh” value was 0%.
